Assay outcomes from PubChem.
The list is not random: actives were taken first. Their share in the collection is about 11%.
ALDH1A1 inh: qHTS Assay for Inhibitors of Aldehyde Dehydrogenase 1 (ALDH1A1) | Aldehyde dehydrogenase 1A1 (Homo sapiens), P00352 | Purified ALDH1A1, NADH fluorescence, propionaldehyde substrate | Potency, µM (doses to about 75.3 µM), without a hit: at the top dose activity, negative = inhibition, hits mostly inhibitors | actives 7.3% (n = 220,000);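 also: potency is read from the fitted curve at half-maximal effect; plate controls were no enzyme wells and a reference inhibitor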
Target sequence (P00352 whole entry, looked up): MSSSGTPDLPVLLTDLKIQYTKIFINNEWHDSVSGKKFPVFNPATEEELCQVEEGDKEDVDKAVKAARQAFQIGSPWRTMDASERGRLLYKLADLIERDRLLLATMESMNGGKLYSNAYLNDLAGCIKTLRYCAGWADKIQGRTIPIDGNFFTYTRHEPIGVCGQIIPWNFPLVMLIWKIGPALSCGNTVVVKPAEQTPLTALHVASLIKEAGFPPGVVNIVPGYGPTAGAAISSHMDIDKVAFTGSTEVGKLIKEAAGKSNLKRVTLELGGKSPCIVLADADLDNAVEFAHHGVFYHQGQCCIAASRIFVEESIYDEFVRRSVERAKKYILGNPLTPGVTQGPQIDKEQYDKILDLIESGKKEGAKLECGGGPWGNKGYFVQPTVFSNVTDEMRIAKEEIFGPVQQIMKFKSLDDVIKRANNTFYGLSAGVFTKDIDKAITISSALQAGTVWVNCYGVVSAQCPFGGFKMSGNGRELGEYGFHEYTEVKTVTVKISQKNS
PNC assembly inh: High Content Assay for Compounds that inhibit the Assembly of the Perinucleolar Compartment | activity change (PNC), negative = inhibition, % at 10 µM | AID 2417, 2010 | actives 3.1% (n = 140,000) | PC3M PTB-GFP, PNC prevalence imaging, 16 h; active compounds read low;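 active = readout at or below -70, meaning at least 70% loss of cells showing the perinucleolar compartment, a nuclear body marking cancer cells; inconclusive = readout between -30 and a set limit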;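 also: plate controls were DMSO wells for no effect and camptothecin positive control wells for full effect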
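PC3M cells stably expressing PTB-GFP, 750–1000 cells/well, treated 16 h at 37 °C with compound (23 nl of library stock), in duplicate. After paraformaldehyde fixation and Hoechst stain, imaged at 20x; PNC prevalence scored by image analysis.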
HPGD inh: qHTS Assay for Inhibitors of HPGD (15-Hydroxyprostaglandin Dehydrogenase). 15-hydroxyprostaglandin dehydrogenase [NAD(+)] (Homo sapiens), P15428. purified HPGD, NADH fluorescence kinetic, PGE2 substrate. Potency, µM, for inactives: top-dose activity change, negative = inhibition, actives largely listed as inhibitors. actives 4.3% (n = 150,000). AID 894, 2007; also: potency is read from the fitted curve at half-maximal effect
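20 nM HPGD preincubated 15 min at room temperature with compound in 50 mM Tris-HCl pH 8, 0.01% Tween 20. Started with 1 mM NAD+ and 30 uM prostaglandin E2; NADH fluorescence (360/450 nm) read 5 times over 30-s intervals, last minus first.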
The depositor's hits bear a star; u = inconclusive; x = no result shown. Unless noted, calls follow the shape of the dose curve; as a rule, active = well fitted inhibition curve with a large enough effect (not every such curve was filed as active); inconclusive = small, poorly fitted or top-dose-only effect, or another doubt; inactive = no such curve, though single readings can be large or run the other way. Unless noted, % is scaled to controls: 0 for no effect and ±100 for the full control effect.

SMILES	ALDH1A1 inh	PNC assembly inh	HPGD inh
N=C1/C(=C\c2ccc(-c3cccc(Cl)c3)o2)C(=O)N=C2SC=C(c3ccccc3)N12	u	u	14µM*
COCCN(C(=O)Cc1cccs1)C(C(=O)NC1CCCC1)c1cc(OC)c(OC)c(OC)c1 (configuration not stated)	2%	x	x
CCOC(=O)C(=O)Nc1ccc(Oc2ccccc2)cc1	3%	x	x
COc1ccc(CCNC(=O)COc2ccc(S(=O)(=O)N3CCCC3)cc2)cc1	10µM*	x	x
Cc1ccc(/C=C/C(=O)Nc2ccc([N+](=O)[O-])cc2)o1	12µM*	11	x
COc1ccc(CCNC(=O)c2ccccc2SC)cc1	-1%	x	x
CC(C)C(C)NC(=O)COc1ccc(S(=O)(=O)N2CCOCC2)cc1Cl (configuration not stated)	-11%	x	x
COc1cc2c(C(=O)N3CCN(C)CC3)c(C)n(-c3ccccc3)c2cc1Br	u	14	-26%
CN(C)C(CNC(=S)Nc1ccccc1Cl)c1cccnc1 (configuration not stated)	8%	x	x
Cc1ccc(Cl)cc1NC1=NC(=S)N(C(C)C)C12CCCCC2	6%	30	-7%
C1CCc2nnc(-c3nnc4n3CCCCC4)n2CC1	6%	-19	-8%
C#CCNC(=O)C1=C[C@@H](c2ccccc2)C[C@@H](OCc2ccc(CO)cc2)O1	-2%	x	x
CC[C@H](C)[C@H](NC(=O)c1ccc(Cl)cc1)C(=O)OCC(=O)c1ccc2c(c1)NC(=O)CO2	-11%	18	-13%
CS/C(=C\[N+](=O)[O-])Nc1ccccc1	u	-10	-8%
CCOC(=O)c1nnn(-c2nonc2-n2cccc2)c1-c1cccc([N+](=O)[O-])c1	-11%	x	x
COC(=O)CSc1nc(NCC(C)C)nc(N2CCOCC2)n1	11%	26	5%
C=CCC(C)(Nc1ccccc1)C(=O)OCC (configuration not stated)	-6%	x	-7%
Cc1nc(CSc2ccccc2)cc(=O)[nH]1	-5%	x	x
O=C(Nc1ccccc1)Nc1cc(S(=O)(=O)N2CCOCC2)ccc1N1CCCC1	u	6	14µM*
COc1ccccc1-n1c(-c2ccccc2)c[nH]c1=S	2.5µM*	x	x
COc1ccc(C(=O)Nc2ccc(S(=O)(=O)Nc3onc(C)c3C)cc2)cc1	-2%	u	-31%
CCc1ccccc1NNC(=O)c1snnc1C	-5%	x	x
Nn1c(SCC(=O)N2CCOCC2)nnc1C1CC1	9%	x	x
Cc1cc(OCC(=O)Nc2ccncc2)ccc1[N+](=O)[O-]	10µM*	x	x
CC1CN(S(=O)(=O)c2ccc(C(=O)Nc3ccc(S(=O)(=O)Nc4ncccn4)cc3)cc2)CC(C)O1 (configuration not stated)	15%	5	0%
SMILES	ALDH1A1 inh	PNC assembly inh	HPGD inh
CC(C)Oc1ccccc1C1CC(=O)Nc2cc3c(cc21)OCCO3 (configuration not stated)	2%	-97*	-11%
Nc1nnc(SCC(=O)N2CCc3ccccc32)n1-c1ccccc1	-3%	u	-10%
COc1ccc(C=O)cc1COc1ccc(C)cc1[N+](=O)[O-]	10µM*	u	-23%
Cc1ccc(CSc2nc3c(c(N(C)C)n2)CCCC3)cc1	u	-20	-11%
COc1ccccc1NC(=O)N(Cc1cccs1)Cc1cc2cc3c(cc2[nH]c1=O)OCO3	u	25	-14%
COc1ccc(S(=O)(=O)Nc2ccccc2C)cc1C(=O)N1CCOCC1	10µM*	x	x
O=[n+]1c2c(n([O-])c3cc(F)c(F)cc31)CCCC2	u	8	18µM*
CC(=O)CC(=O)Nc1ccccc1	-14%	x	0%
O=c1c(Cc2ccc(F)cc2)c(O)ccn1CCCN1CCOCC1	4%	x	x
Cc1ccc(Cn2cnc3c(nnn3Cc3ccc(Cl)cc3)c2=O)cc1	10%	65	-6%
Cc1noc(/C=C/N(C)C)c1S(=O)(=O)N(C)CC(=O)N1CCc2ccccc21	3%	-19	-5%
Clc1ccc(Cn2c(/C=C/c3ccco3)nc3ccccc32)cc1	u	-84*	u
COc1c2c(nc3occc13)C(CC=C(C)C)(OC)C(OC(C)=O)CC2 (configuration not stated)	-11%	-14	5%
CCN(CC)S(=O)(=O)c1cccc(C(=O)NC(Cc2c[nH]c3ccccc23)c2nnc3n2CCC3)c1 (configuration not stated)	-1%	u	-1%
O=C(CCn1nnc(-c2cccs2)n1)N1CCc2ccccc2C1	28µM*	u	16µM*
O=S(=O)(Cc1ccccc1)NCC1CCCN(Cc2cccc3nonc23)C1 (configuration not stated)	10µM*	x	x
CCN(CC)S(=O)(=O)c1cccc(-c2nnc(SC(C)C(N)=O)n2CCc2ccccc2)c1 (configuration not stated)	-14%	u	-2%
